The source made the active and inactive calls.
Tests used:
[1] = E. coli DRC41 culture turbidity changes, primary screen, E. coli filamentation inducer project, strain DRC41, OD650, 48 h (AID 1152);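 also: E. coli MC1000 strain DRC41 lacking acrAB efflux pump and sulA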; details: E. coli DRC41 (acrAB sulA), higher = more signal, called active from +8 up or from −8 down
[2] = small-molecule binders of probe aLefty1, primary screen, biochemical, small-molecule microarray, 635/667 nm fluorescence (AID 1153); details: higher = more signal;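 also: score merges spot fluorescence with signal-to-noise ratio from the scanned slide images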
[3] = PSAC antagonists in infected red cells, primary screen, cell-based, P. falciparum Indochina, OD700, 1 h (AID 1154); details: P. falciparum Indochina infected RBC osmotic lysis, higher = more signal, called active from +8 up or from −8 down
[4] = PSAC antagonists in infected red cells, primary screen, cell-based, P. falciparum Indochina, OD700, 2 h (AID 1155);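 also: lysis reports solute entry through the parasite surface anion channel PSAC; channel blockers reduce lysis of infected cells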; details: P. falciparum Indochina infected erythrocytes, osmotic lysis OD700; higher = more signal, called active from +8 up or from −8 down
[5] = osmotic lysis modulators in infected erythrocytes, primary screen, PSAC antagonist project, cell-based, P. falciparum Indochina, OD700, 3 h (AID 1156); details: higher = more signal, called active from +8 up or from −8 down
[6] = PSAC antagonists in infected red cells, primary screen, cell-based, P. falciparum Indochina, OD700, 18 h (AID 1157); details: P. falciparum Indochina infected erythrocytes, osmotic lysis OD700, 18 h; higher = more signal, called active from +8 up or from −8 down
[7] = modulators of S6 phosphorylation in cells, primary screen, cell-based, A549, cytoblot, luminescence, serum-stimulated (AID 1158); details: A549 phospho-S6 cytoblot, 5 h, higher = more signal;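 also: serum-stimulated A549 lung adenocarcinoma cells; signal is phosphorylated S6 detected by cytoblot immunostaining with HRP secondary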
[8] = target: NADPH oxidase 2 (Homo sapiens) (UniProt P04839); experiment: NOX2-dependent H2O2 signal modulators, primary screen, NOX inhibitor project, cell-based, HEK293-NOX2, PMA-stimulated, Amplex Red fluorescence (AID 1159); details: 45 min, higher = more signal, called active from +8 up or from −8 down; also: test concentration not given here
[9] = target: NADPH oxidase 4 (Homo sapiens) (UniProt Q9NPH5); experiment: NOX4-dependent H2O2 signal modulators, primary screen, NOX inhibitor project, cell-based, HEK293-NOX4, tetracycline-induced, Amplex Red fluorescence (AID 1160); details: 45 min, higher = more signal, called active from +8 up or from −8 down
[10] = target: NADPH oxidase 5 (Homo sapiens) (UniProt Q96PH1); experiment: NOX5-dependent H2O2 signal modulators, primary screen, NOX inhibitor project, cell-based, HEK293-NOX5, Amplex Red fluorescence (AID 1161); details: HEK293-NOX5, ionomycin, 45 min, higher = more signal
[11] = A549 cell viability effects, profiling panel, calcein-AM fluorescence, 48 h, basal (AID 1162); details: higher = more signal; also: test concentration not given here
[12] = adipocyte viability effects, profiling panel, cell-based, 3T3-L1 adipocytes, calcein-AM fluorescence, 48 h, basal (AID 1163); details: 3T3-L1 adipocytes viability, higher = more signal; also: test concentration not given here
[13] = HepG2 cell viability effects, profiling panel, calcein-AM fluorescence, 48 h, basal (AID 1164); details: higher = more signal; also: test concentration not given here
[14] = MM1S cell viability effects, profiling panel, calcein-AM fluorescence, 48 h, basal (AID 1165); details: higher = more signal;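 also: viability of MM1S multiple myeloma cells under basal unstimulated conditions; test concentration not given here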
[15] = basal RPMI8226 viability, no added stimulus, profiling panel, cell-based, calcein-AM fluorescence, 48 h, PK04 Diversity Set (AID 1166); details: RPMI8226 myeloma viability, higher = more signal;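 also: cells grown under basal conditions without added stimulus; test concentration not given here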
[16] = basal HepG2 mitochondrial membrane potential changes, profiling panel, cell-based, JC-1 fluorescence, 24 h, 100 nL compound (AID 1167); details: higher = more signal; also: test concentration not given here
[17] = basal 3T3-L1 adipocyte mitochondrial potential changes, profiling panel, cell-based, JC-1 fluorescence, 3T3-L1 adipocytes, 24 h, 100 nL compound (AID 1168); details: JC-1 mitochondrial fluorescence, higher = more signal, called active from +8 up or from −8 down; also: test concentration not given here
[18] = basal RPMI8226 mitochondrial membrane potential changes, profiling panel, cell-based, JC-1 fluorescence, 24 h, 100 nL compound (AID 1169); details: RPMI8226 myeloma, JC-1 mitochondrial potential fluorescence, higher = more signal; also: test concentration not given here
[19] = basal MM1S mitochondrial membrane potential changes, profiling panel, cell-based, JC-1 fluorescence, 24 h, 100 nL compound (AID 1170); details: higher = more signal; also: test concentration not given here
[20] = A549 lung cancer cell viability effects, profiling panel, resazurin fluorescence, 24 h, PK04 Diversity Set (AID 1171); details: higher = more signal, called active from +8 up or from −8 down; also: test concentration not given here

Chain of NADPH oxidase 2 (Homo sapiens) (P04839 whole entry, looked up): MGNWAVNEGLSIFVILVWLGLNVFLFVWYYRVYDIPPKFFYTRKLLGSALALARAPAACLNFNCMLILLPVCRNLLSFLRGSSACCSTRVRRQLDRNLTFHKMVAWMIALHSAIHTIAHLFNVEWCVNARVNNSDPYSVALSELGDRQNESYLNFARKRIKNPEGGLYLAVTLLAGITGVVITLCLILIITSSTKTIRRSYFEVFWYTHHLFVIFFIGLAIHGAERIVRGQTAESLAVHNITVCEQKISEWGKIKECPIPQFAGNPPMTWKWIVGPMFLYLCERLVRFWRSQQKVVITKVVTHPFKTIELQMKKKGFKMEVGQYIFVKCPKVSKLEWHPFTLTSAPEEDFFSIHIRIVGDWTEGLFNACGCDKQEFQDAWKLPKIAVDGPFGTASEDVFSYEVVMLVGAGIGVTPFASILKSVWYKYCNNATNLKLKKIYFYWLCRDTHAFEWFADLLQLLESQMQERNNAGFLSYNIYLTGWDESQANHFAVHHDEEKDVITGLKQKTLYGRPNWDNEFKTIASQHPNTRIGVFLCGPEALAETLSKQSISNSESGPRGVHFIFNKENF
Chain of NADPH oxidase 4 (Homo sapiens) (Q9NPH5 whole entry, looked up): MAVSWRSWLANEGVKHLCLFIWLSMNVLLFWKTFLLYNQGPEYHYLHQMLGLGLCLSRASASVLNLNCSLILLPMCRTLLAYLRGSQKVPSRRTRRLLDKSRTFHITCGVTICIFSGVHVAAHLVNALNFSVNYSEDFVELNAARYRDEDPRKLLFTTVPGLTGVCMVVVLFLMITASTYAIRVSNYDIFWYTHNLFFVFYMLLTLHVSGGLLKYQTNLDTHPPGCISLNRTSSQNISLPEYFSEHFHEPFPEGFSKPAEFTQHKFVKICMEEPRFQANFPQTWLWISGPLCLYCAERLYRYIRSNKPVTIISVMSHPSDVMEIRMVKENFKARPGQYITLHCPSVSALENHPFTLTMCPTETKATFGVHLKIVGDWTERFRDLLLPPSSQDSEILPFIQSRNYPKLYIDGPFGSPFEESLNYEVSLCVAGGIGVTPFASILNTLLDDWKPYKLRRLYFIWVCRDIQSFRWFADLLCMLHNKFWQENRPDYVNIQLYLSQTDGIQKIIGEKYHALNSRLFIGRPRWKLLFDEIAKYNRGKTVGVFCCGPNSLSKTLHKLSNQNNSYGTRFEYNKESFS
Chain of NADPH oxidase 5 (Homo sapiens) (Q96PH1 whole entry, looked up): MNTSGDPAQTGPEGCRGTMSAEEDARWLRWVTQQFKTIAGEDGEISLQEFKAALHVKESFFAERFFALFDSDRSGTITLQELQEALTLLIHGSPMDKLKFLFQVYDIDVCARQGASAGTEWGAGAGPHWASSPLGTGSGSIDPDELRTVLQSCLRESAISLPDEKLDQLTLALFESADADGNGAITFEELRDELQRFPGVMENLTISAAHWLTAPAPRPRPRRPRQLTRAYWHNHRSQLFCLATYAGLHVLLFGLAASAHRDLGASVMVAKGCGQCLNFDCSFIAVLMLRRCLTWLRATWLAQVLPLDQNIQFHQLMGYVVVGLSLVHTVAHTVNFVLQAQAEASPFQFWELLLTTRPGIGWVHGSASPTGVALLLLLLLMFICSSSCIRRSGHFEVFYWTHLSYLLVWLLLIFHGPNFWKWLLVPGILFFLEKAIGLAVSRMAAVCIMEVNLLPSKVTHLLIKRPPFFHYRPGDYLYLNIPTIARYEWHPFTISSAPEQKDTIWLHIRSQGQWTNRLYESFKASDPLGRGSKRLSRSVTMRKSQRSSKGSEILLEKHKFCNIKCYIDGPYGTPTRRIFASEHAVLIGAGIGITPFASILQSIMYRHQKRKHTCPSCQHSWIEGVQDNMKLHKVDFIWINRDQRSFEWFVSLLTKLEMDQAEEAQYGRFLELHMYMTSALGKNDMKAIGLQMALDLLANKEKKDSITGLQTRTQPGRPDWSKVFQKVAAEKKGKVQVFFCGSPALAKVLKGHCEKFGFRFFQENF

| SMILES | z-score [1] | composite z-score [2] | z-score [3] | z-score [4] | z-score [5] | z-score [6] | z-score [7] | z-score [8] | z-score [9] | z-score [10] | z-score [11] | z-score [12] | z-score [13] | z-score [14] | z-score [15] | z-score [16] | z-score [17] | z-score [18] | z-score [19] | z-score [20] |
| --- | --- | --- | --- | --- | --- | --- | --- | --- | --- | --- | --- | --- | --- | --- | --- | --- | --- | --- | --- | --- |
| CCN1C(=O)[C@H]2[C@H]3[C@H](O)[C@H](O)CC(=NOCC(C)C)[C@H]3CC[C@H]2C1=O | 0.552 (inactive) | -0.0658 | -0.135 (inactive) | -0.0288 (inactive) | -0.369 (inactive) | -0.433 (inactive) | -0.812 | -5.92 (inactive) | 0.358 (inactive) | -0.231 | -0.124 | -0.574 | -0.391 | 0.199 | 0.286 | -0.584 | -0.977 (inactive) | 0.0664 | -0.86 | -0.348 (inactive) |
| COC(=O)[C@H](C)NC(=O)CC=C[C@@H](C)[C@@H]1C=C[C@H](O)[C@@H](CO)O1 | 0.645 (inactive) | -0.269 | -0.488 (inactive) | 0.544 (inactive) | -0.0002 (inactive) | 0.0748 (inactive) | 0.244 | 0.534 (inactive) | 0.62 (inactive) | -0.231 | -0.244 | -0.586 | 0.583 | 0.203 | -0.859 | -0.627 | -1.04 (inactive) | 0.685 | -0.463 | -0.521 (inactive) |
| CCOC(=O)CCN1C(=O)[C@H]2[C@H]3[C@H](O)[C@H](O)CC(=NNC(=O)OCc4ccccc4)[C@H]3CC[C@H]2C1=O | -0.351 (inactive) | -0.0162 | 0.992 (inactive) | 0.0095 (inactive) | 0.0794 (inactive) | 0.0606 (inactive) | -0.707 | 1.28 (inactive) | 0.327 (inactive) | 0.595 | 0.391 | 1.33 | -0.222 | 0.357 | -0.0554 | -0.952 | -0.223 (inactive) | -0.0449 | 0.435 | -0.367 (inactive) |
| COC(=O)[C@H](C)NC(=O)CCC1CC(OC(=O)NCc2cccc3ccccc23)CC2(CCCC(COC(=O)NCCCN3CCCC3=O)O2)O1 (stereo not given in full) | -3.55 (inactive) | 0.582 | 0.381 (inactive) | 0.397 (inactive) | 0.0085 (inactive) | 0.246 (inactive) | -0.463 | -0.383 (inactive) | -0.0825 (inactive) | -0.075 | 0.278 | -0.172 | 0.488 | 0.145 | -0.0813 | 0.24 | 0.338 (inactive) | -0.344 | -0.394 | 0.44 (inactive) |
| CC(C)=NO[C@@H](C)c1cn([C@H](CO)Cc2ccccc2)nn1 | -1.99 (inactive) | 0.423 | -0.407 (inactive) | -1.7 (inactive) | -0.222 (inactive) | -1.75 (inactive) | 1.54 | -0.689 (inactive) | 0.0692 (inactive) | 0.628 | 0.308 | 0.343 | 1.17 | 0.182 | -0.428 | 0.614 | 0.0209 (inactive) | 0.386 | 0.514 | -1.35 (inactive) |
| COC(=O)[C@H](C)NC(=O)CCC1CC(OC(=O)NCc2ccc3c(c2)OCO3)CC2(CCCC(COC(=O)NCCC(C)C)O2)O1 (stereo not given in full) | -1.06 (inactive) | 0.0774 | 19.8 (active) | 4.71 (inactive) | 0.3 (inactive) | 0.638 (inactive) | 0.392 | 0.738 (inactive) | 0.437 (inactive) | 0.284 | -0.121 | 0.114 | -1.19 | -3.18 | -2.13 | -0.523 | -0.452 (inactive) | -0.253 | 0.177 | 0.442 (inactive) |
| CC(C)=NO[C@H](C)c1cn([C@@H]2COC[C@H]2O)nn1 | 0.36 (inactive) | -0.0518 | 0.813 (inactive) | 0.935 (inactive) | 0.627 (inactive) | 0.489 (inactive) | 0.381 | 0.0279 (inactive) | 0.549 (inactive) | 0.595 | 0.874 | -0.573 | 0.818 | 0.0495 | -0.275 | 1.01 | 0.0682 (inactive) | 0.183 | -0.593 | -0.483 (inactive) |
| CCOC(=O)[C@H](Cc1ccccc1)NC(=O)CCC1CC(OC(=O)NCc2cccc3ccccc23)CC2(CCCC(COC(=O)NCc3ccc4c(c3)OCO4)O2)O1 (stereo not given in full) | 1.21 (inactive) | 0.0686 | 0.509 (inactive) | -0.255 (inactive) | -0.336 (inactive) | -0.12 (inactive) | 0.184 | 0.691 (inactive) | 0.538 (inactive) | 0.712 | 0.664 | -0.171 | 0.78 | 0.505 | -1.48 | 0.561 | 0.953 (inactive) | -0.675 | -0.239 | -0.269 (inactive) |
| O=C1C2=CC[C@H]3C(=O)N(C[C@@H]4CCCO4)C(=O)[C@H]3[C@H]2[C@H](O)[C@@H]2O[C@H]12 | 0.194 (inactive) | -0.0969 | -0.303 (inactive) | 0.59 (inactive) | -0.2 (inactive) | 0.108 (inactive) | 0.177 | -1.35 (inactive) | -0.219 (inactive) | 0.271 | 0.144 | -0.579 | -0.228 | -3.11 | -3.32 | -0.549 | 0.465 (inactive) | -0.836 | -3.04 | -0.824 (inactive) |

— PubChem BioAssay
